The source of these data is PubChem BioAssay (NCATS).

“And” between values parts separate entries of the source, which are not always exact repeats. Equal entries are not always repeated. The source made the active and inactive calls. Unless noted, the call rests on the fitted dose curve.

For experiment [1], the target named is Androgen receptor (Homo sapiens) (UniProt P10275). As to the kind of experiment: qHTS assay for small molecule agonists of androgen receptor signaling (AID 588515; active means well fitted curve in the direction sought with a large enough effect in the signal ratio, with a control signal flat; inconclusive means small, poorly fitted or top-dose-only effect, or effect the other way, or a change in a side signal; inactive means no such curve, though single readings can be large or run the other way; the % refers to the signal ratio; further: on the % scale 0 is the no-effect control and ±100 the full control effect). The conditions noted are these: AR-UAS-bla HEK293, beta-lactamase ratio, agonist 16 h; stronger effect = higher value. The essentials:
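Stimulation of an AR-responsive β-lactamase reporter in GripTite HEK293 cells was measured after 16 h compound exposure at 37 °C, via CCF4 fluorescence after 2 h RT. EC50 from Hill fits, normalized to R1881 at 30 nM.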
In general terms: In qHTS, concentration-response curves come from the screen itself.

Experiment [2] shares this target. As to the kind of experiment: qHTS assay for small molecule antagonists of androgen receptor signaling (AID 588516; active means well fitted curve in the direction sought with a large enough effect in the signal ratio, with a control signal flat, not every such curve was filed as active; inconclusive means small, poorly fitted or top-dose-only effect, or effect the other way, or a change in a side signal; inactive means no such curve, though single readings can be large or run the other way; the % refers to the signal ratio; further: on the % scale 0 is the no-effect control and ±100 the full control effect). The following applies: AR-UAS-bla HEK293, beta-lactamase ratio, antagonist mode, 16 h; series mostly up to 76.8 µM. The essentials:
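Cells were plated and incubated 5 h, compounds added in titration, then R1881 (10 nM final) as agonist. After 16 h at 37 C, CCF4 substrate was loaded for 2 h at room temperature and fluorescence measured.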

Experiment [3] deals with Bile acid receptor (Homo sapiens) (UniProt Q96RI1). As to the kind of experiment: qHTS assay for small molecule antagonists of farnesoid X receptor signaling (AID 588526). Further: on the % scale 0 is the no-effect control and ±100 the full control effect. The conditions noted are these: HEK293T FXR-UAS-bla, beta-lactamase ratio, antagonist mode; series mostly up to 76.7 µM. The essentials: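 Concentration-response titrations were fitted to the Hill equation for half-maximal inhibition and maximal response, with data normalised to 50 uM chenodeoxycholic acid and DMSO control wells. Cells: FXR-UAS-bla HEK293T, dialyzed FBS.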
Chain of Bile acid receptor (Homo sapiens) (Q96RI1 whole entry, looked up): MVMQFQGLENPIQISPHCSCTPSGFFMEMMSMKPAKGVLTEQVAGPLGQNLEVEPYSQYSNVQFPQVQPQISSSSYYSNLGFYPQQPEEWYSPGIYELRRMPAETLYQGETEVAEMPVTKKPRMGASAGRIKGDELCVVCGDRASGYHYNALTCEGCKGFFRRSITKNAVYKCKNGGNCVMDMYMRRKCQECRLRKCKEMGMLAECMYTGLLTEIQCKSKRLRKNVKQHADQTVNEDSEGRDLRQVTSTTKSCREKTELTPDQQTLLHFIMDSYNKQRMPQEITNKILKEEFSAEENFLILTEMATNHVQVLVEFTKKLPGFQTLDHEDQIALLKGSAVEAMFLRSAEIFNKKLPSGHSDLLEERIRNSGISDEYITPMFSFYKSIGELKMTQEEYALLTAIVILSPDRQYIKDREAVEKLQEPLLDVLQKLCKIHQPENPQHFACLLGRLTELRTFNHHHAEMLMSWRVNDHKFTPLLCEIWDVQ

Experiment [4] addresses Glucocorticoid receptor (Homo sapiens) (UniProt P04150). As to the kind of experiment: qHTS assay for small molecule antagonists of glucocorticoid receptor signaling (AID 588533; active means well fitted inhibition curve with a large enough effect in the signal ratio, with a control signal flat, not every such curve was filed as active; inconclusive means small, poorly fitted or top-dose-only effect, or effect the other way, or a change in a side signal; the % refers to the signal ratio;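 further: cells stimulated with 2 nM dexamethasone as agonist; on the % scale 0 is the no-effect control and ±100 the full control effect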). The following applies: HeLa MMTV-bla, GRE beta-lactamase ratio, antagonist mode, 18 h; series mostly up to 76.8 µM. A digest of the protocol: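 Antagonist-mode qHTS: compound titrations added to GRE-bla HeLa cells, then dexamethasone 2 nM final; 18 h, 37 C. CCF4 FRET fluorescence normalized to dexamethasone and DMSO; IC50 from Hill fit.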

A short description of experiment [5]: qHTS assay for small molecule antagonists of peroxisome proliferator-activated receptor delta signaling (AID 588535).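 Further: cells co-treated with a PPAR-delta agonist as stimulator during compound exposure.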 The conditions noted are these: HEK293T PPARd-UAS-bla, beta-lactamase FRET ratio, 18 h; 460 nm channel. The essentials: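 Inhibition of PPAR-delta response element-driven beta-lactamase expression is measured in HEK293T cells exposed to a compound titration series for 18 hrs at 37 C. Half-maximal inhibition comes from Hill equation fitting.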

Experiment [6] addresses Peroxisome proliferator-activated receptor gamma (Homo sapiens) (UniProt P37231). As to the kind of experiment: qHTS assay for small molecule antagonists of peroxisome proliferator-activated receptor gamma signaling (AID 588537; active means well fitted inhibition curve with a large enough effect in the signal ratio, with a control signal flat, not every such curve was filed as active; inconclusive means small, poorly fitted or top-dose-only effect, or effect the other way, or a change in a side signal; the % refers to the signal ratio;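 further: reporter cells co-stimulated with 50 nM rosiglitazone agonist during compound treatment; % of control where 0% means no effect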). The following applies: HEK293 PPARg-UAS-bla, beta-lactamase ratio, antagonist mode; series mostly up to 76.8 µM. A digest of the protocol:
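Compounds are tested as concentration series for inhibition of rosiglitazone-driven (50 nM) reporter expression in GeneBLAzer PPAR-gamma-UAS-bla HEK293 cells. After 16 h at 37 C, CCF4 substrate is added for 2 h at room temperature and blue/green fluorescence is measured.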

Experiment [7] addresses Vitamin D3 receptor (Homo sapiens) (UniProt P11473). As to the kind of experiment: qHTS assay for small molecule agonists of vitamin D receptor signaling (AID 588543).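 Further: 0% = DMSO basal and 100% = reference agonist control.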 The conditions noted are these: HEK293T VDR-UAS-bla, beta-lactamase ratio, 16 h; series mostly up to 76.8 µM. A digest of the protocol:
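Reporter cells (HEK293T, VDR-UAS-bla) were seeded in medium with 2% charcoal-stripped serum and incubated 5 h, then compounds in concentration series were added for 16 h at 37 °C. Stimulation was scaled between DMSO basal and 50 nM 1α,25-dihydroxyvitamin D3.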

Experiment [8] can be described thus: qHTS assay for small molecule agonists of retinoid X receptor alpha signaling (AID 588544). The conditions noted are these: HEK293T RXRa-UAS-bla, beta-lactamase reporter, 18 h; 530 nm emission.
Experiment [9] concerns the target Thyroid hormone receptor beta (Homo sapiens) (UniProt P10828). As to the kind of experiment: qHTS assay for small molecule agonists of thyroid hormone receptor beta signaling (AID 588545).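 Further: 0% = DMSO only and 100% = 10 nM T3.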 The following applies: TR-UAS-bla GripTite HEK 293, beta-lactamase ratio, agonist mode, 18 h, percent of T3 response, DMSO as zero; series mostly up to 76.7 µM. The essentials:
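Stimulation of a TR-driven beta-lactamase reporter was quantified in GripTite HEK 293 cells. Compound series ran for 18 hrs; curves were normalized to T3 and DMSO controls and fitted to yield EC50.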

A short description of experiment [10]: qHTS assay for small molecule antagonists of retinoid X receptor alpha signaling (AID 588546; active means well fitted inhibition curve with a large enough effect in the signal ratio, with a control signal flat, not every such curve was filed as active; inconclusive means small, poorly fitted or top-dose-only effect, or effect the other way, or a change in a side signal; inactive means no such curve, though single readings can be large or run the other way; the % refers to the signal ratio). The conditions noted are these: HEK293T RXRa-UAS-bla, beta-lactamase ratio, antagonist mode; measured here: W530 green channel, cytotoxicity proxy. The essentials: (§1)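 Beta-lactamase reporter inhibition, read as CCF4 fluorescence ratio (ex 405, em 460/530 nm) after 2 h at RT. HEK293T UAS-bla cells, 2500/well, were stimulated with 9-cis-RA at 500 or 100 nM final alongside test compound for 18 h at 37 C.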

Experiment [11] addresses Retinoic acid receptor RXR-alpha (Homo sapiens) (UniProt P19793). The description is as above. The following applies: HEK293T RXRa-UAS-bla, beta-lactamase ratio, antagonist mode. The essentials:
as §1

Experiment [12] has as its target Thyroid hormone receptor beta (Homo sapiens) (UniProt P10828). As to the kind of experiment: qHTS assay for small molecule antagonists of thyroid hormone receptor beta signaling (AID 588547; active means well fitted inhibition curve with a large enough effect in the signal ratio, with a control signal flat, not every such curve was filed as active; inconclusive means small, poorly fitted or top-dose-only effect, or effect the other way, or a change in a side signal; the % refers to the signal ratio). The following applies: TR-UAS-bla HEK293, beta-lactamase ratio, antagonist mode, 18 h. The essentials: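 TR-UAS-bla GripTite HEK293 cells in 2% charcoal/dextran FBS medium were preincubated 4 h at 37 C, given compound (0.59 nM to 92 uM) plus 0.4 nM T3 (final) for 18 h, then CCF4 for 2 h at RT; Hill fit gave IC50.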

Experiment [13] deals with Voltage-gated inwardly rectifying potassium channel KCNH2 (Homo sapiens) (UniProt Q12809). As to the kind of experiment: qHTS Assay for Small Molecule Inhibitors of the Human hERG Channel Activity (AID 588834; active means well fitted inhibition curve with a large enough effect; inconclusive means small, poorly fitted or top-dose-only effect;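 further: top concentration of the series differs between compounds; on the % scale 0 is the no-effect control and ±100 the full control effect; lower thallium flux fluorescence means stronger hERG block; nearly all actives have a fitted effect of over 50% in size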). The following applies: U2OS BacMam hERG, FluxOR thallium flux fluorescence; series mostly up to 46.1 µM. A digest of the protocol: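 Step 1: BacMam hERG transduction of U2OS, 4 hrs RT. Step 2: overnight 37 °C, plate 2000 cells/well, 4 hr. Step 3: FluxOR load, compound 10 min, stimulate, read fluorescence.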
Chain of Voltage-gated inwardly rectifying potassium channel KCNH2 (Homo sapiens) (Q12809 whole entry, looked up): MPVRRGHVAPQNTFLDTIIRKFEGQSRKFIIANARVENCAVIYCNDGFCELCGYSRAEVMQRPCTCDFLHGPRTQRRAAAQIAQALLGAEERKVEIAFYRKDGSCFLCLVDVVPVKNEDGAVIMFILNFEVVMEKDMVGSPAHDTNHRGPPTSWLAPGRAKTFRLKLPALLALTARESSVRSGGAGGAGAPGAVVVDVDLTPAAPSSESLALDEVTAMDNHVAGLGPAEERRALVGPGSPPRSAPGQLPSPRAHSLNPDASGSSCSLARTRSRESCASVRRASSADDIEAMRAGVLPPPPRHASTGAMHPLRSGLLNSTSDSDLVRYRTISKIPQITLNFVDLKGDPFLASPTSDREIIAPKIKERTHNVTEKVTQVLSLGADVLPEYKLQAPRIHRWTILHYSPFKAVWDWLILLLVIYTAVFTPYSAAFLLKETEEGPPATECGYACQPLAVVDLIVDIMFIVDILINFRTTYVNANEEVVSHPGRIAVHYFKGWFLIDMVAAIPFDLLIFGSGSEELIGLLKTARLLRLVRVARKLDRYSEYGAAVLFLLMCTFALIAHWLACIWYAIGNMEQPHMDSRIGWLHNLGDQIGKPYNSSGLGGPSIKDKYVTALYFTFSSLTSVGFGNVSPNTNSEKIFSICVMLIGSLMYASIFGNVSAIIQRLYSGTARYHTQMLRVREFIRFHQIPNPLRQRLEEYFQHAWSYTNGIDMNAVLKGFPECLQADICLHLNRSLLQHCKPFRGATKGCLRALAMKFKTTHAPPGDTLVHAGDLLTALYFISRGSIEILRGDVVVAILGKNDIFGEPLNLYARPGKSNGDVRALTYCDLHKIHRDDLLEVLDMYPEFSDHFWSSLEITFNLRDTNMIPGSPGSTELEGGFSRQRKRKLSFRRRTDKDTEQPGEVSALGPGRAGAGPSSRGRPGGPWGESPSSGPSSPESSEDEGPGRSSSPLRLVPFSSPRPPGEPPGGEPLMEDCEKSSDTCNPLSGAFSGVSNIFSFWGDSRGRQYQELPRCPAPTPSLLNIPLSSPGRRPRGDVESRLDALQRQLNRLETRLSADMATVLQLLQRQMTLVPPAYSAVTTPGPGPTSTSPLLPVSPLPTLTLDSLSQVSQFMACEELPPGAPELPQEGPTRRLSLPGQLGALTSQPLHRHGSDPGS

The target in experiment [14] is Luciferin 4-monooxygenase (Photinus pyralis) (UniProt P08659). As to the kind of experiment: Biochemical firefly luciferase enzyme assay for NPC (AID 624030; active means well fitted inhibition curve with a large enough effect; inconclusive means small, poorly fitted or top-dose-only effect; further: nearly all actives have a fitted effect of over 70% in size; further: potency means the concentration at half of the fitted maximal effect). The following applies: purified P. pyralis luciferase, luminescence, 5 min; series mostly up to 58.6 µM. A digest of the protocol: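 Counter-screen for direct inhibition of the luciferase enzyme by approved-drug library compounds, run at 10 nM enzyme in 50 mM Tris acetate (final). Luminescence was read within 5 min of enzyme-buffer addition and normalized to PTC124 versus DMSO (0%).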
Chain of Luciferin 4-monooxygenase (Photinus pyralis) (P08659 whole entry, looked up): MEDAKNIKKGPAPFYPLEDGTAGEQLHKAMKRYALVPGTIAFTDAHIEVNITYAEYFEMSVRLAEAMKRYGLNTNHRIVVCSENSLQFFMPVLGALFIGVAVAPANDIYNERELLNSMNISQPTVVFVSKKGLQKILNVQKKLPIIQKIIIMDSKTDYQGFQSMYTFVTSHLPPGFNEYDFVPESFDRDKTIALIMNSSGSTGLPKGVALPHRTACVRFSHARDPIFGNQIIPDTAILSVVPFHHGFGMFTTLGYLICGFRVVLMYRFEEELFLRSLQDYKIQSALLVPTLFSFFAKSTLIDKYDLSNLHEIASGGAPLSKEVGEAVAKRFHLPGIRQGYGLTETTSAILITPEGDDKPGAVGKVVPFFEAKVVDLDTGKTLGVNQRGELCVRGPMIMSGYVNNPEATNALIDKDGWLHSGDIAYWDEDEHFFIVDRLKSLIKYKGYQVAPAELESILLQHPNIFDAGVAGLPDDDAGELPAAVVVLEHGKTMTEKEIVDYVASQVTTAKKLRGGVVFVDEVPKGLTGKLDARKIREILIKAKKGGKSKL

Experiment [15] deals with Vitamin D3 receptor (Homo sapiens) (UniProt P11473). As to the kind of experiment: qHTS assay for small molecule antagonists of vitamin D receptor signaling (AID 588541). The conditions noted are these: HEK293T VDR-UAS-bla, beta-lactamase ratio, antagonist mode; series mostly up to 76.7 µM. The essentials:
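VDR-UAS-bla HEK293T cells (2000/well, 2% charcoal-stripped FBS) were treated with titrated compounds plus 1-alpha,25-dihydroxyvitamin D3 (50 nM or 3 nM final) for 16 h at 37 C. CCF4 beta-lactamase fluorescence was read; Hill fits gave IC50.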

Experiment [16] has as its target Estrogen receptor (Homo sapiens) (UniProt P03372). As to the kind of experiment: qHTS assay for small molecule antagonists of estrogen receptor alpha signaling (AID 588513; active means well fitted curve in the direction sought with a large enough effect in the signal ratio, with a control signal flat, not every such curve was filed as active; inconclusive means small, poorly fitted or top-dose-only effect, or effect the other way, or a change in a side signal; inactive means no such curve, though single readings can be large or run the other way; the % refers to the signal ratio; further: potency means the concentration at half of the fitted maximal effect). The following applies: ER-alpha-UAS-bla HEK293, beta-lactamase ratio, antagonist mode; series mostly up to 76.9 µM. The essentials:
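Fluorescence from CCF4 substrate after 2 h at room temperature gave reporter activity; cells had been exposed to compound and 0.5nM 17-beta-estradiol for 18 h at 37 C. Hill-equation fitting yielded IC50 and maximal response.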

The target is the same in experiment [17]. As to the kind of experiment: qHTS assay for small molecule agonists of estrogen receptor alpha signaling (AID 588514).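 Further: 0% = vehicle only and 100% = reference agonist; nearly all actives have a fitted effect of over 70% in size.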 The conditions noted are these: ER-alpha-UAS-bla HEK293, beta-lactamase ratio, 18 h, percent of full estradiol response, vehicle zero; series mostly up to 76.8 µM. A digest of the protocol: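 EC50 and efficacy came from Hill fits of beta-lactamase reporter signal (CCF4 dye, 2 h at room temperature) scaled between DMSO and 20 nM 17-beta-estradiol. Agonist mode: HEK293 ER-alpha-UAS-bla cells in charcoal/dextran-stripped serum medium, 18 h compound exposure at 37 C.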

Experiment [18] deals with Glucocorticoid receptor (Homo sapiens) (UniProt P04150). As to the kind of experiment: qHTS assay for small molecule agonists of glucocorticoid receptor signaling (AID 588532; active means well fitted curve in the direction sought with a large enough effect in the signal ratio, with a control signal flat; inconclusive means small, poorly fitted or top-dose-only effect, or a change in a side signal; inactive means no such curve, though single readings can be large or run the other way; the % refers to the signal ratio;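 further: 100% = dexamethasone at 0.1 µM and 0% = DMSO only wells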). The conditions noted are these: HeLa MMTV-bla, beta-lactamase ratio, agonist, 18 h; stronger effect = higher value; percent of dexamethasone control, DMSO zero. The essentials:
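Titration series, up to 92 uM, applied to GRE-bla HeLa cells for 18 h at 37 C. Detection by CCF4 FRET substrate after 2 h at RT.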

The target of experiment [19] is Peroxisome proliferator-activated receptor gamma (Homo sapiens) (UniProt P37231). As to the kind of experiment: qHTS assay for small molecule agonists of peroxisome proliferator-activated receptor gamma signaling (AID 588536; active means well fitted curve in the direction sought with a large enough effect in the signal ratio, with a control signal flat, not every such curve was filed as active; inconclusive means small, poorly fitted or top-dose-only effect, or effect the other way, or a change in a side signal; inactive means no such curve, though single readings can be large or run the other way; the % refers to the signal ratio;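 further: 0% = DMSO basal wells and 100% = rosiglitazone at 2 µM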). The following applies: HEK293 PPARg-UAS-bla, beta-lactamase ratio, 16 h, percent of rosiglitazone response, DMSO as zero; series mostly up to 76.7 µM. A digest of the protocol:
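Compound treatment: 16 h, 37 C, HEK293 GeneBLAzer cells. Detection: CCF4, 2 h RT. Values: Hill-fit EC50, efficacy as % of 2 uM rosiglitazone.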

Chain of Peroxisome proliferator-activated receptor gamma (Homo sapiens) (P37231 whole entry, looked up): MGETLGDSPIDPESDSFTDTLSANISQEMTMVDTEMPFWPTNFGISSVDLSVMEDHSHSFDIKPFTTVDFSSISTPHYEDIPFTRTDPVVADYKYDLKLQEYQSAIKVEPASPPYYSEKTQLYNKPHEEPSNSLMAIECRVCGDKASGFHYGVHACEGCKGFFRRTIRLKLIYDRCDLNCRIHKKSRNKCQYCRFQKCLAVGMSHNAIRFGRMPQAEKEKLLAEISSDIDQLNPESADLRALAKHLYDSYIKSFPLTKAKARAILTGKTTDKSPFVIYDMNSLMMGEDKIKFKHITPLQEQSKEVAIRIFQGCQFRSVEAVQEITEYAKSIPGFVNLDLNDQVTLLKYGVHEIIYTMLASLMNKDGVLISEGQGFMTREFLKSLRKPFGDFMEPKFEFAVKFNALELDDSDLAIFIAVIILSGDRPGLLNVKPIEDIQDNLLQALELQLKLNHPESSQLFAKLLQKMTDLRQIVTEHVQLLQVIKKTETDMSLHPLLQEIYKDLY
Chain of Vitamin D3 receptor (Homo sapiens) (P11473 whole entry, looked up): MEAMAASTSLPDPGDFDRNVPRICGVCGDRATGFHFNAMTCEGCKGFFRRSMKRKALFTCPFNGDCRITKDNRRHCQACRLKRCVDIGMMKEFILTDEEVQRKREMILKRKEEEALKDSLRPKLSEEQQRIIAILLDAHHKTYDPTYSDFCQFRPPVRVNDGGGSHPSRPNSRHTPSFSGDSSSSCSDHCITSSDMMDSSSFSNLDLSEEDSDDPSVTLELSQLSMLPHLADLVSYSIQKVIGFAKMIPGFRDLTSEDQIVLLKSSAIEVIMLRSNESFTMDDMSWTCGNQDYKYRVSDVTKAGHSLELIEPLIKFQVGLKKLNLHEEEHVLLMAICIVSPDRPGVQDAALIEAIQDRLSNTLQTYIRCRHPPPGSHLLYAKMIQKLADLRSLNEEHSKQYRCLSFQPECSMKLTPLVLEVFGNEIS
Chain of Retinoic acid receptor RXR-alpha (Homo sapiens) (P19793 whole entry, looked up): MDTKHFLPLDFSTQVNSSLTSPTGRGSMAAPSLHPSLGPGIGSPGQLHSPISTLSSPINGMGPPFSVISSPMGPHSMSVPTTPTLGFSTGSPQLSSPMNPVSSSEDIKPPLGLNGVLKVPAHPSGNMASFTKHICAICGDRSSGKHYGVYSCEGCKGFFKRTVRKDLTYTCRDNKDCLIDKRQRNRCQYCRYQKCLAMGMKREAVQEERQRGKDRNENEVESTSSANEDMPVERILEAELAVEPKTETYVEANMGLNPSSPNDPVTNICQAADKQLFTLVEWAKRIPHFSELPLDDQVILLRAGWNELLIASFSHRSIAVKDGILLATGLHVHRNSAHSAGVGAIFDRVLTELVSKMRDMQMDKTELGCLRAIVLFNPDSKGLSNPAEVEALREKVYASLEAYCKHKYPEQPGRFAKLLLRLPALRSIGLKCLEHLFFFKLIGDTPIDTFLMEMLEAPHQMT
Chain of Thyroid hormone receptor beta (Homo sapiens) (P10828 whole entry, looked up): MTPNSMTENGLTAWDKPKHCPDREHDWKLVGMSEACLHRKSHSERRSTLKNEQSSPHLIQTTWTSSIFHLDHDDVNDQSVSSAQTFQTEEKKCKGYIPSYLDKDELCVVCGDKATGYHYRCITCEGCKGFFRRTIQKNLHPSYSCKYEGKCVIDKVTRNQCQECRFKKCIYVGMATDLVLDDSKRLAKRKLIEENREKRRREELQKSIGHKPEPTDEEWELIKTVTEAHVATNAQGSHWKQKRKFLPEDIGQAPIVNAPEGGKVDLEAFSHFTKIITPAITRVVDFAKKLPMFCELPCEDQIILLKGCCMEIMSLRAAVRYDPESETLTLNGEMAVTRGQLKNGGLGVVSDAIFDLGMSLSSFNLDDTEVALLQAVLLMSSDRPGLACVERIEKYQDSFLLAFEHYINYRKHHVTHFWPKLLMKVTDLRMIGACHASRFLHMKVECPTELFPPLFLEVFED
Chain of Estrogen receptor (Homo sapiens) (P03372 whole entry, looked up): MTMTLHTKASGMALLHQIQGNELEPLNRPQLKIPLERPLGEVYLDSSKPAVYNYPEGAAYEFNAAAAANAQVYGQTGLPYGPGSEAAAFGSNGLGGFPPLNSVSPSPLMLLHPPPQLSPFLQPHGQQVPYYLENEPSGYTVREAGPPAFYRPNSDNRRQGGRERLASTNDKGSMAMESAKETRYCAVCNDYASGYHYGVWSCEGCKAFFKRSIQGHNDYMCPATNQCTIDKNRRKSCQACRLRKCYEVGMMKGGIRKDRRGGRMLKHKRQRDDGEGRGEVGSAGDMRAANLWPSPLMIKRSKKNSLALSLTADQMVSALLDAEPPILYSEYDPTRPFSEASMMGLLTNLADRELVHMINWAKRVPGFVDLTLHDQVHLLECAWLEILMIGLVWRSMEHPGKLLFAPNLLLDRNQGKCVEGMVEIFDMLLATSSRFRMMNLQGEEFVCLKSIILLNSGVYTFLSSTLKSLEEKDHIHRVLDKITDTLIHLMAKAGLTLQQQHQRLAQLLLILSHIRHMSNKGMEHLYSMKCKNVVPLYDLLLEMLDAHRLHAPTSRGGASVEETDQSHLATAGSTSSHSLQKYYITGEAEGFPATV

In the case of `O=C(O)c1cc(-c2ccccc2)nc2ccccc12`, the activation in experiment [1] was -15.7% (inactive). Besides, the result in [2], in experiment [3], in experiment [7] and in experiment [9] was inactive. Moreover, the Potency result in [4], in [6] and in experiment [13] was “inactive” throughout. Moreover, the max response is 54.7% in experiment [5], 26.3% in [8], 9.45% in experiment [10] and -7.59% (inactive) in experiment [11]. Further, the activity change % (negative = inhibition) in experiment [12] is 5.82% (inactive). Also, the Potency in experiment [14] is 18.6 µM (active).
`CC(C)NCC(O)COc1cccc2[nH]ccc12` (centres undefined): the Potency result in [13] and in experiment [14] was “inactive” in each case.
For `O=C(O)Cc1cccc2ccccc12`, the outcome in [3], in [15] and in experiment [7] was inactive. In addition, the max response in experiment [5] was 10.6% and 0.107%; in experiment [8], -5.32% and -9%; in experiment [10] it was 4.01% and -7.8%; in [11], 3.25% (inactive) and 2.98% (inactive). The Potency entry in [6], in [13] and in experiment [14] was “inactive” in each case. Further, in [12], the activity change % (negative = inhibition) is 9.53% (inactive) and -11.8% (inactive).
`CC1=C(/C=C/C(C)=C/C=C/C(C)=C/C(=O)Nc2ccc(O)cc2)C(C)(C)CCC1`: the Potency in experiment [16] is 15.8 µM [inconclusive] (active). The result in [17] and in experiment [7] was inactive. The Potency result in [13] and in [14] was “inactive” each time.
For the compound `CN(C)CCC(c1ccccc1)c1ccccn1` (centres undefined), the activation in experiment [18] is 4.14% (inactive). In addition, the max response in experiment [5] is 37.9%; in [8], -9.83%; in [10], -6.63%; in experiment [11] it was -4.45% (inactive). In addition, the result in [19], in experiment [15], in experiment [7] and in experiment [9] was inactive. Moreover, in experiment [12], the activity change % (negative = inhibition) was -6.32% (inactive). Besides, in experiment [14], the Potency result was “inactive”.
For `CCn1cc(C(=O)O)c(=O)c2ccc(C)nc21`, the Potency entry in [16], in [6] and in [14] was “inactive” in each case. In addition, the result in experiment [3], in experiment [19], in experiment [15], in experiment [7] and in experiment [9] was inactive. The max response in [10] is 14% and -13.8%; in experiment [11], -0.374% (inactive) and 6.98% (inactive). Also, the activity change % (negative = inhibition) in experiment [12] was 17.4% (inactive) and 3.09% (inactive).
